{"source": "PubChem BioAssay AID1347043", "about": "(National Center for Advancing Translational Sciences (NCATS), 2019)", "note": "Screen size: about 76,000 compounds; about 1,900 (2.5%) were called active. About 5% were inconclusive and are not listed. What follows is part of a selection rich in actives, with near analogues and random picks from the rest. Values without a mark were called inactive. Calls come from the whole dose curve; as a rule, active = well fitted inhibition curve with a large enough effect; inconclusive = small, poorly fitted or top-dose-only effect; inactive = flat fitted curve, though single readings scatter. % is set by controls: 0 for no effect and ±100 for the full control effect; potency is the fitted concentration of half-maximal effect.", "data": [{"target": "Luciferin 4-monooxygenase (Photinus pyralis) (UniProt P08659)", "sequence (P08659 whole entry, looked up)": "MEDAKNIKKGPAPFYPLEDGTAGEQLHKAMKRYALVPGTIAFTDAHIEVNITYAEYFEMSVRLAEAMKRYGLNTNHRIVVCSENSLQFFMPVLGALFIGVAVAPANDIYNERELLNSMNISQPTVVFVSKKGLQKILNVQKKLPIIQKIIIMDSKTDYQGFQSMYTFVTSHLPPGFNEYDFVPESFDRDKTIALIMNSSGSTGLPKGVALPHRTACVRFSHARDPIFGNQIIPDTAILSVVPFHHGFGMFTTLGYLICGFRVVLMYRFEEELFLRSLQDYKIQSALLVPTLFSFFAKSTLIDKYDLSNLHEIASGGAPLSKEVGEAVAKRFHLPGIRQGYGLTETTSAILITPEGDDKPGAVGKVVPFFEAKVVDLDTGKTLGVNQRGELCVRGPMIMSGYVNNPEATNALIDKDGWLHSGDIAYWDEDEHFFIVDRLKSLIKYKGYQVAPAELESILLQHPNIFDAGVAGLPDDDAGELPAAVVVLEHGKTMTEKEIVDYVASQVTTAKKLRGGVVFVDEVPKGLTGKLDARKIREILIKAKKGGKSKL", "assay": "Firefly luciferase inhibition profiling of diverse chemical library using quantitative high-throughput screening; note: nearly all actives have a fitted effect of over 65% in size", "settings": "purified P. pyralis luciferase, luminescence, biochemical; series mostly up to 115 µM; activity change, negative = inhibition: at the top concentration", "procedure,_shortened": "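Luminescence read by CCD imager after adding enzyme (10nM final) to wells holding compound, titrated in qHTS. Substrates 10uM each D-luciferin and ATP; buffer 50mM Tris acetate pH 7.5, 10mM Mg acetate, Tween-20, BSA.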", "values": [{"smiles": "CC(=O)N(C1CC1)C1CCOC2(CCN(C(=O)CCc3ccccc3)CC2)C1", "note": "(stereo unspecified)", "activity change, negative = inhibition": "3.47%"}, {"smiles": "CC(=O)N1CCc2ccc(C(=O)N3CCCCCC3)cc21", "activity change, negative = inhibition": "-12.8%"}, {"smiles": "CCN1c2cc(C(=O)NCc3ccc(OC)cc3OC)ccc2C(=O)N2CCCCCC21", "note": "(stereo unspecified)", "activity change, negative = inhibition": "2.45%"}, {"smiles": "Cc1cccc2c(C3CCN(S(=O)(=O)c4cc(Cl)cc(Cl)c4)CC3)c[nH]c12", "activity change, negative = inhibition": "2.81%"}, {"smiles": "CCCn1c(C)cnc1CC1CCN(C(=O)CCOC)CC1", "activity change, negative = inhibition": "-2%"}, {"smiles": "O=C(Nc1ccc(Cl)cc1)c1nc2c(o1)CCN(Cc1ccsc1)CC2", "Potency": "17.8 µM (active)"}, {"smiles": "O=C(Cn1nc(-c2ccccc2)n(-c2ccccc2)c1=O)N1C[C@@H]2C[C@H]1CN2", "activity change, negative = inhibition": "-5.15%"}, {"smiles": "O=C(Nc1ccc([C@@H](O)[C@H]2COCC(=O)N2Cc2ccccc2F)cc1)C1CCCCC1", "activity change, negative = inhibition": "6.26%"}, {"smiles": "O=C(c1ccc(F)cc1)N1CCC2(CC1)CCN(Cc1cccs1)c1ccccc1O2", "activity change, negative = inhibition": "-11.7%"}, {"smiles": "Cc1ccc(-c2nc(CNS(=O)(=O)C3CC3)[nH]c2-c2ccccn2)cc1", "activity change, negative = inhibition": "-3.9%"}, {"smiles": "CC(C)NC(=O)C1COC2(CCN(C(=O)c3ccccc3Cl)CC2)N1C(=O)c1ccccc1", "note": "(stereo unspecified)", "activity change, negative = inhibition": "-6.51%"}, {"smiles": "COc1ccc(C(=O)NCCC2CCN(C(=O)Nc3ccc(F)cc3F)CC2)cc1OC", "activity change, negative = inhibition": "-1.92%"}, {"smiles": "CN1c2cc(C(=O)Nc3ccc(F)c(F)c3)ccc2C(=O)N2CCCCCC21", "note": "(stereo unspecified)", "Potency": "5.62 µM (active)"}, {"smiles": "O=C([C@@H]1C[C@@H](O)[C@H](O)[C@@H]2NC(=S)N(c3ccc(OC(F)(F)F)cc3)[C@@H]21)N1CCCCC1", "Potency": "14.1 µM (active)"}, {"smiles": "Cc1cc(NC(=O)c2ccc3c(c2)N(C)C2CCCCCN2C3=O)ccc1F", "note": "(stereo unspecified)", "Potency": "17.8 µM (active)"}, {"smiles": "Cc1nn(-c2ccc(C(C)C)cc2)c(C)c1[C@@H]1C=C[C@@H](NC(=O)CC2(CC(=O)O)CCCC2)C1", "Potency": "35.5 µM (active)"}, {"smiles": "COCC1CN(C(=O)c2cc(C)n(C)n2)CC12CCNCC2", "note": "(stereo unspecified)", "activity change, negative = inhibition": "1.59%"}, {"smiles": "Cc1c(-c2ccc(F)cc2)[nH]c2ccc(CNC(=O)c3ccc(CO)o3)cc12", "activity change, negative = inhibition": "-17.7%"}, {"smiles": "COc1ccc(-c2cn3c(n2)CO[C@@H](CNCc2ccc(F)c(F)c2)C3)cc1", "Potency": "35.5 µM (active)"}, {"smiles": "COc1ccc(CNC(=O)c2ccc3c(c2)N(C)C2CCCCN2C3=O)c(OC)c1", "note": "(stereo unspecified)", "activity change, negative = inhibition": "-8.05%"}, {"smiles": "CN(C)c1cccc(-c2ncc3c(n2)OCCN(Cc2ccc(F)cc2F)C3=O)c1", "activity change, negative = inhibition": "-18.6% [at 172 µM]"}, {"smiles": "Cc1cccc(CN2CCc3nc(C(=O)Nc4ccc(Cl)cc4)oc3CC2)c1", "activity change, negative = inhibition": "0.619% [at 172 µM]"}, {"smiles": "Cc1ccc(CNC(=O)c2ccc3c(c2)N(C)C2CCCCN2C3=O)cc1C", "note": "(stereo unspecified)", "activity change, negative = inhibition": "-10.8%"}, {"smiles": "COc1ccc(F)cc1-c1ncc2c(n1)OCCN(CC1CC1)C2=O", "activity change, negative = inhibition": "-5.25% [at 172 µM]"}, {"smiles": "Cc1cc(C)cc(C(=O)NC2CCN(c3cc(-c4cccs4)[nH]n3)C2)c1", "note": "(stereo unspecified)", "activity change, negative = inhibition": "9.15%"}, {"smiles": "COc1ccc(CN2C[C@H]3CN(Cc4ccc(NC(C)=O)cc4)CCN3C2=O)cc1", "activity change, negative = inhibition": "1.05% [at 172 µM]"}, {"smiles": "O=C(CCC1CCCC1)N1CCC2(CC1)CC(O)CCO2", "note": "(stereo unspecified)", "activity change, negative = inhibition": "-9.08%"}, {"smiles": "CC#CC(=O)N1CCCC(C(=O)Nc2cccc(-c3cccc(C)c3)c2)C1", "note": "(stereo unspecified)", "Potency": "15.8 µM (active)"}, {"smiles": "COc1ccc(-c2cc(N3CCCC(NC(=O)c4ccsc4)C3)n[nH]2)cc1", "note": "(stereo unspecified)", "Potency": "14.1 µM (active)"}, {"smiles": "Fc1ccc(CNC[C@H]2Cn3c(-c4ccc5c(c4)OCCO5)cnc3CO2)cc1", "activity change, negative = inhibition": "-14.7% [at 172 µM]"}, {"smiles": "Cc1cc(C)cc(C(=O)Nc2ccc3c(N4CCCC4)ncnc3c2)c1", "activity change, negative = inhibition": "-3.04%"}, {"smiles": "Cc1ccc2nc(CO[C@H]3CN(C4CCOCC4)C[C@H]3F)[nH]c2c1", "activity change, negative = inhibition": "-2.41% [at 172 µM]"}, {"smiles": "CCn1cnnc1CC1CCN(C(=O)c2cc(-c3ccc(F)cc3)nc3ccccc23)CC1", "Potency": "14.1 µM (active)"}, {"smiles": "CN(c1ccccc1)c1cc(=O)c2ccnc(-c3ccc(CO)cc3)c2o1", "activity change, negative = inhibition": "-21.1% [at 172 µM]"}, {"smiles": "Cc1ccsc1C(=O)NCC1Cn2cccc2C(=O)N1Cc1ccccc1", "note": "(stereo unspecified)", "activity change, negative = inhibition": "-2.19%"}, {"smiles": "C=CCN1C(=O)[C@@H]2C[C@@H](NC(=O)c3ccncc3)CCN2C1=O", "activity change, negative = inhibition": "-13.1% [at 172 µM]"}, {"smiles": "O=C(c1ccc2c(c1)OCO2)N1CCCC2(CN[S+](=O)([O-])c3ccccc3N2)C1", "note": "(stereo unspecified)", "activity change, negative = inhibition": "-5.81%"}, {"smiles": "CC(c1cccc(-c2cnc(C(=O)O)cn2)c1)N1CCCC1", "note": "(stereo unspecified)", "activity change, negative = inhibition": "0.674%"}, {"smiles": "O=C(NC1CC1)c1ccc2c(c1)C1(CCN(CC3CC3)C1)CN2Cc1ccccc1", "note": "(stereo unspecified)", "activity change, negative = inhibition": "3.95% [at 172 µM]"}, {"smiles": "COc1ccc(-c2ncc3c(n2)OCCN(CC2CC2)C3=O)cc1", "Potency": "1.26 µM (active)"}, {"smiles": "CCN1C(=O)CCN(C(=O)CCc2ccc(OC)cc2)CC12CCOCC2", "activity change, negative = inhibition": "7.94%"}, {"smiles": "O=C(Nc1ccc(F)cc1)[C@@H]1C[C@@H](c2ccc(F)cc2)N([S+](=O)([O-])c2ccccc2)C1", "activity change, negative = inhibition": "-1.83%"}, {"smiles": "Cc1ccc(S(=O)(=O)Nc2ccc(C)n(CC(=O)NCc3cccc(F)c3)c2=O)cc1", "activity change, negative = inhibition": "-5.04%"}, {"smiles": "O=C(NCc1ccccc1C(F)(F)F)c1cc2n(n1)CC(c1ccc3c(c1)OCO3)OC2", "note": "(stereo unspecified)", "activity change, negative = inhibition": "-10.1%"}, {"smiles": "Cc1ccc(CN2CCc3nc(C)nc(-c4ccc(O)cc4)c3C2)cc1", "activity change, negative = inhibition": "-1.5%"}, {"smiles": "COc1ccc(CC(=O)NC2CCCc3c2[nH]c2ccccc32)cc1", "note": "(stereo unspecified)", "activity change, negative = inhibition": "-7.29%"}, {"smiles": "C[C@H]1CN(C(=O)Nc2ccc(F)cc2)C[C@@H]1c1nc(-c2ccccc2)no1", "activity change, negative = inhibition": "-3.1%"}, {"smiles": "CN(C)C(=O)CC(O)c1cc2n(n1)CCN(C(=O)Cc1ccsc1)C2", "note": "(stereo unspecified)", "activity change, negative = inhibition": "0.804%"}, {"smiles": "O=C(Cn1cccc1-c1nc(-c2ccc(F)cc2)no1)Nc1cc(F)cc(F)c1", "activity change, negative = inhibition": "11.3%"}, {"smiles": "Cc1cn2nc(C(=O)N3CCC(NC(=O)c4ccc(C#N)cc4)CC3)cc2c(=O)[nH]1", "activity change, negative = inhibition": "5.34%"}, {"smiles": "O=C(c1ccccc1-n1cccn1)N1CCN(Cc2ccccc2CO)CC1", "activity change, negative = inhibition": "6.18%"}, {"smiles": "CN(c1ccccc1)c1cc(=O)c2ccnc(Nc3cccc([S+](C)(=O)[O-])c3)c2o1", "activity change, negative = inhibition": "-11.7% [at 172 µM]"}, {"smiles": "CCOc1ccc(C(=O)N2CCCN(C(=O)C3CC3)c3ccccc32)cc1", "activity change, negative = inhibition": "6.96%"}, {"smiles": "O=C(Nc1ccc(Cl)cc1)C1CCN(C(=O)c2ncn3c2COC(c2ccc(F)cc2)C3)CC1", "note": "(stereo unspecified)", "Potency": "22.4 µM (active)"}, {"smiles": "CCC(CC)N1CCN(C(=O)c2ccc3c(c2)N(S(C)(=O)=O)CC3)CC1", "Potency": "35.5 µM (active)"}, {"smiles": "CC1(c2noc(C3CCOCC3)n2)CCN(Cc2ccc(OCC(N)=O)cc2)CC1", "activity change, negative = inhibition": "9.39%"}]}]}
